Source: PubChem
An excerpt weighted towards active compounds, which were near 10% of everything screened.
NS1 inh: inhibitors of influenza NS1 protein function; Potency, µM (top dose mostly 46.1 µM), without a hit: at the top dose activity, positive = more growth; AID 2326; 270,000 compounds, 0.4% hits; calls by dose curve; note: actives are rising curves; nearly all actives have a fitted effect of over 50% in size
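Recovery from NS1-induced slow growth read by OD600 in budding yeast switched to galactose assay medium (pH 6.0, -URA) at 1:100 dilution. Compound 23 nl per well; the matching strain lacking NS1 serves as control.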
SARS PLP yeast: blocks SARS-CoV papain-like protease in a yeast assay; 330,000 compounds, 0.19% hits; S. cerevisiae expressing SARS-CoV PLpro, growth rescue; Potency, µM (highest dose often 32.9 µM), inactives show at the top dose activity, positive = growth rescue, usual class: activators; AID 485353; calls by dose curve; note: 0% is about no effect; nearly all actives have a fitted effect of over 55% in size
Pf growth 96h: P. falciparum growth inhibition at 96 hour, primary screen for plastid delayed-death inhibitors; P. falciparum luciferase reporter growth, 96 h; Potency, µM (series often up to 28.7 µM), for the others: at the highest dose activity change, negative = inhibition, actives largely listed as inhibitors; 320,000 compounds, 6.9% hits; AID 504834; note: % is set by controls: 0 for no effect and ±100 for the full control effect
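Delayed-death screen, second-generation endpoint: infected erythrocytes, 2% hematocrit, 0.05% parasitemia final; 96 hours at 37 C, 5% CO2; luciferase detection reagent; luminescence decrease equals reduced growth.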
Pf growth 48h: P. falciparum growth inhibition at 48 hours (one generation) | P. falciparum luciferase growth in erythrocytes, 48 h | Potency, µM (highest dose often 28.7 µM), for inactives: at the highest dose activity change, negative = inhibition, most hits filed as inhibitors | 310,000 compounds, 5.9% hits | AID 504832; note: % is set by controls: 0 for no effect and ±100 for the full control effect
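Luminescence readout; reporter = integrated firefly luciferase in P. falciparum. RBC culture at 2% hematocrit, 0.1% parasitemia final, 37 C/5% CO2; decreased signal taken as growth inhibition.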
Active calls of the source: *; ? = inconclusive; . = not tested or not shown. Unless noted, calls come from the whole dose curve; as a rule, active = well fitted inhibition curve with a large enough effect; inconclusive = small, poorly fitted or top-dose-only effect, or another doubt; inactive = no such curve, though single readings can be large or run the other way. Potency is the fitted concentration of half-maximal effect.

SMILES | NS1 inh | SARS PLP yeast | Pf growth 96h | Pf growth 48h
COc1cc(/C=C/C(=O)OCC(=O)N2CCN(S(=O)(=O)c3ccc(C)cc3C)CC2)cc(Cl)c1OC | . | -3% | -3% | -22%
Cc1cccc(CCNC(=O)CC2C(=O)NCCN2Cc2ccccc2C)n1 (stereo not drawn) | 21% | 2% | 12µM* | -54%
CCc1nnc(NC(=O)c2ccc(S(=O)(=O)N3CCCC(C)C3)cc2)o1 (stereo not drawn) | -29% | 2% | ? | ?
COc1ccccc1NC(=O)Nc1ccc2c(c1)nc(C)n2C | 2% | -1% | 0% | -46%
COC(C[C@@H]1O[C@@H]1[C@H](O)[C@@H](C)OCc1ccccc1)OC | -2% | -9% | 21% | 30%
C(=C\c1ccccc1)/C=N/Nc1nc2ccccc2[nH]1 | -11% | -14% | 3.3µM* | ?
CC(NC(=O)COC(=O)c1cn(-c2ccccc2)nc1-c1cccs1)c1ccccc1 (stereo not drawn) | 17% | 16% | 3.3µM* | .
CC(C)=CCC/C(C)=C/CNC(=O)C[C@H]1C[C@H](C(=O)N2CCCCC2)[C@@]2(CCc3ccccc3)c3[nH]c4cc(CCC(=O)N(C)C)ccc4c3CCN2C1=O | . | 23% | . | .
CCCCC/C=C\CC(O)/C=C/c1cccc(CC(O)CCCCO)n1 (stereo not drawn) | -10% | . | . | .
COc1ccc(S(=O)(=O)N2CCc3ccccc32)cc1C(=O)NCc1ccco1 | . | -2% | ? | 13µM*
COc1cc(NC(=O)Nc2ccc(Cl)c(Cl)c2)c(C(=O)O)cc1OC | 6% | 1% | -20% | 24%
COc1ccc(CCNC(=O)CCNC(=O)c2ccc([N+](=O)[O-])cc2)cc1 | 1% | -1% | -5% | .
CC(=O)c1cccc(NC(=O)CN2C(=O)COc3ccc(S(=O)(=O)N4CCOCC4)cc32)c1 | -1% | -2% | 12µM* | ?
CC(C)CCNC(=O)c1cc([N+](=O)[O-])ccc1N1CCOCC1 | 8% | 26% | -11% | 27%
CCC(C)[C@H](NC(=O)C1(c2ccccc2)CCN(C(=O)OC(C)(C)C)CC1)C(=O)N[C@@H](C(=O)O)c1ccccc1 (stereo partly drawn) | ? | 10% | 13µM* | 13µM*
O=C(Nc1ccccc1F)c1ccc(O)c2ncccc12 | . | 2% | 1.5µM* | 4.1µM*
Cc1ccc2c(CC(=O)NCC3(N4CCOCC4)CCCCC3)coc2c1C | . | 9% | 9.3µM* | ?
CC(=O)NNc1cccc(Cl)n1 | ? | 3% | 0% | 16%
Cc1ccc(N(C(=O)Cn2nnc(-c3ccc(F)cc3)n2)C(C(=O)NC(C)(C)C)c2ccncc2)cc1 (stereo not drawn) | 7% | 0% | -4% | 4.7µM*
COc1cc(Br)c(CN2C(=O)NC3(CCCCCC3)C2=O)cc1OC | -2% | 0% | 0% | -1%
O=S(=O)(c1ccc(Cl)cc1)c1cnc(-c2cccnc2)nc1-c1ccccc1 | 9% | 4% | ? | ?
S=C(Nc1ccccc1Cl)N(Cc1cccnc1)Cc1ccco1 | -4% | 0% | ? | 4.1µM*
CCCCNC(=O)[C@@](CC)(ONc1ccccc1C(F)(F)F)c1cccc2ccccc12 | . | -3% | ? | 8.3µM*
O=C(NNC(=O)c1ccccc1F)c1cccc(S(=O)(=O)N2CCc3ccccc32)c1 | . | 1% | . | .
CN(C)[C@@H]1C(=O)C(C(=O)NCN2CCCC2)=C(O)[C@@]2(O)C(=O)C3=C(O)c4c(O)cccc4[C@@](C)(O)C3CC12 (stereo partly drawn) | ? | ? | -6% | -4%
SMILES | NS1 inh | SARS PLP yeast | Pf growth 96h | Pf growth 48h
Cc1ccc(-c2csc(N3CCN(CCCn4c(-c5ccncc5)nc5ccccc54)CC3)n2)cc1 | -38% | -7% | 2.6µM* | ?
O=C(NNC(=O)c1n[nH]c2ccccc12)c1ccccc1 | . | -5% | 23% | 40%
CCn1c(/C=C/c2ccccc2Cl)nc2ccccc2c1=O | -32% | -3% | 1.7µM* | 1.9µM*
CCOC(=O)c1sc2nc(CC(=O)OC)nc(NCC(=O)OC)c2c1C | -54% | 5% | 1% | ?
COc1ccc(OCCCC(=O)Nc2cc(Cl)ccc2-n2cncn2)cc1 | . | 2% | ? | ?
COc1cccc(OC)c1C(=O)NC(=S)NCc1cccnc1 | -14% | -1% | -31% | 83%
CCOC(=O)c1sc2nc(CC(=O)OC)nc(NCc3ccco3)c2c1C | -35% | -5% | -23% | 2.6µM*
Cc1ccc(S(=O)(=O)N2CCCCC2C(=O)NCc2ccco2)cc1 (stereo not drawn) | 2% | -1% | 5.2µM* | ?
